From PubChem BioAssay (NCATS)
Records with an inconclusive call do not appear. Active and inactive are the calls of the source. Calls follow the shape of the dose curve; as a rule, active = well fitted curve in the direction sought with a large enough effect; inconclusive = small, poorly fitted or top-dose-only effect, or another doubt; inactive = no such curve, though single readings can be large; an effect the other way counts as inactive or inconclusive.

Experiments:
W2 = assay: qHTS profiling for inhibitors of Plasmodium falciparum proliferation (AID 504749); also: nearly all actives have a fitted effect of over 60% in size; conditions: P. falciparum in erythrocytes, SYBR Green DNA, 72 h; series mostly up to 28.7 µM
How it was run: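 Fluorescence of SYBR Green-bound parasite DNA, read at 485/535 nm, served as the growth measure. Infected erythrocytes were cultured with compound 72 h; artemisinin (0.29 uM) and DMSO wells defined the normalization range.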

HEK293 = assay: Cytotoxic Profiling of Annotated Libraries Using Quantitative High-Throughput Screening (AID 1296008); conditions: Five cell lines viability, CellTiter-Glo ATP luminescence, 48-72 h; max response: stronger effect = lower value; also: nearly all actives have a fitted effect of over 60% in size; as to max response: % is scaled to controls: 0 for no effect and ±100 for the full control effect
How it was run: (§1)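 Compounds were pin-transferred onto cells and incubated 48 or 72 hr at 37 degree Celsius, 95% humidity. CellTiter-Glo was added, plates sat 10 min at room temperature, then ATP-coupled luminescence was imaged as the viability read-out.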

HaCat [1] = assay: as above; conditions: Five cell lines viability, CellTiter-Glo ATP luminescence, 48-72 h; max response: stronger effect = lower value
How it was run: as §1

KB-3-1 = assay: as above; conditions: Five cell lines viability, CellTiter-Glo ATP luminescence, 48-72 h; max response: stronger effect = lower value
How it was run: as §1

NIH3T3 [2] = assay: as above; conditions: Five cell lines viability, CellTiter-Glo ATP luminescence, 48-72 h; max response: stronger effect = lower value
How it was run: as §1

HACAT [3] = assay: qHTS assay to identify novel small-molecules to repurpose for Merkel cell carcinoma treatment (AID 1296009); conditions: MCC and control cell lines, CellTiter-Glo viability, 72 h; at 44.8 µM (top of the series) unless noted; also: nearly all actives have a fitted effect of over 60% in size
How it was run: (§2)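 Luminescence from CellTiter-Glo, read 10 min after addition at room temperature, reported viability following a 72 hr, 37 degree celsius treatment with NPC or MIPE compounds in titration; values normalized to plate controls.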

MCC-13 = assay: as above; conditions: MCC and control cell lines, CellTiter-Glo viability, 72 h; series mostly up to 46 µM
How it was run: as §2

MCC-26 = assay: as above; conditions: MCC and control cell lines, CellTiter-Glo viability, 72 h; series mostly up to 46 µM
How it was run: as §2

MKL-1 = assay: as above; conditions: MCC and control cell lines, CellTiter-Glo viability, 72 h; series mostly up to 46 µM
How it was run: as §2

MKL-2 = assay: as above; conditions: MCC and control cell lines, CellTiter-Glo viability, 72 h; series mostly up to 46 µM
How it was run: as §2

UISO = assay: as above; conditions: MCC and control cell lines, CellTiter-Glo viability, 72 h; series mostly up to 46 µM
How it was run: as §2

WaGa = assay: as above; conditions: MCC and control cell lines, CellTiter-Glo viability, 72 h; series mostly up to 46 µM
How it was run: as §2

C33A = assay: Primary qHTS to identify gynecologic anti-cancer compounds using libraries of approved drugs and bioactive compounds (AID 1345084); conditions: Gynecologic cancer cell panel viability, ATPlite luminescence, 48 h; series mostly up to 57.5 µM; also: nearly all actives have a fitted effect of over 55% in size
How it was run: (§3)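 48 h compound exposure at 37 C, 5% CO2; five-point qHTS. ATPlite luminescence readout of cell ATP.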

CAOV3 = assay: as above; conditions: Gynecologic cancer cell panel viability, ATPlite luminescence, 48 h; series mostly up to 57.5 µM
How it was run: as §3

CASKI = assay: as above; conditions: Gynecologic cancer cell panel viability, ATPlite luminescence, 48 h; series mostly up to 57.5 µM
How it was run: as §3

Es-2 = assay: as above; conditions: Gynecologic cancer cell panel viability, ATPlite luminescence, 48 h; series mostly up to 57.5 µM
How it was run: as §3

HeLa = assay: as above; conditions: Gynecologic cancer cell panel viability, ATPlite luminescence, 48 h; series mostly up to 57.5 µM
How it was run: as §3

NIH3T3 [4] = assay: qHTS assay to identify novel small-molecules to repurpose for Merkel cell carcinoma treatment (AID 1296009); conditions: MCC and control cell lines, CellTiter-Glo viability, 72 h; at 44.8 µM (top of the series); also: nearly all actives have a fitted effect of over 60% in size
How it was run: as §2

CRL-7250 = normal cell line; assay: Cytotoxic Profiling of Annotated Libraries Using Quantitative High-Throughput Screening (AID 1296008); conditions: Five cell lines viability, CellTiter-Glo ATP luminescence, 48-72 h; max response: stronger effect = lower value; also: nearly all actives have a fitted effect of over 60% in size; as to max response: % is scaled to controls: 0 for no effect and ±100 for the full control effect
How it was run: as §1
Potency is read from the fitted curve at half-maximal effect.

CC(C)(C)CC(C)(C)c1ccc(O)c(-n2nc3ccccc3n2)c1
active: Potency (W2) 6.01 µM
inactive: max response (HEK293) -0.0454% | outcome (HaCat [1]) | max response (KB-3-1) 2.75% | max response (NIH3T3 [2]) 3.67% | outcome (HACAT [3]) | Potency (MCC-13) | Potency (MCC-26) | Potency (MKL-1) | Potency (MKL-2) | Potency (UISO) | Potency (WaGa) | Potency (C33A) | Potency (CAOV3) | Potency (CASKI) | Potency (Es-2) | Potency (HeLa)

COc1ccc(/C=N/NC(=O)c2ccncc2)cc1OC
inactive: Potency (W2) | max response (HEK293) -3.6% | outcome (HaCat [1]) | max response (KB-3-1) 0.981% | max response (NIH3T3 [2]) -0.709% | outcome (HACAT [3]) | Potency (MCC-13) | Potency (MCC-26) | Potency (MKL-1) | Potency (MKL-2) | Potency (UISO) | Potency (WaGa) | Potency (C33A) | Potency (CAOV3) | Potency (CASKI) | Potency (Es-2) | Potency (HeLa)

CCOc1cc(OCC)c(C(=O)CCC(=O)O)cc1OCC
inactive: Potency (W2) | max response (HEK293) -0.0497% | outcome (HaCat [1]) | max response (KB-3-1) -0.0013% | outcome (NIH3T3 [2]) | outcome (HACAT [3]) | Potency (MCC-13) | Potency (MCC-26) | Potency (MKL-1) | Potency (MKL-2) | outcome (NIH3T3 [4]) | Potency (UISO) | Potency (WaGa) | Potency (C33A) | Potency (CAOV3) | Potency (CASKI) | Potency (Es-2) | Potency (HeLa)

CCN1/C(=C/C=C/c2sc3ccccc3[n+]2CC)Sc2ccccc21
active: Potency (W2) 0.0953 µM | Potency (CRL-7250) 0.13 µM | Potency (HaCat [1]) 2.91 µM | Potency (KB-3-1) 7.31 µM | Potency (NIH3T3 [2]) 1.84 µM | Potency (MCC-13) 3.26 µM | Potency (MCC-26) 5.8 µM | Potency (MKL-1) 0.366 µM | Potency (MKL-2) 0.058 µM | Potency (UISO) 0.366 µM | Potency (WaGa) 0.82 µM | Potency (C33A) 2.51 µM | Potency (Es-2) 2.51 µM | Potency (HeLa) 0.891 µM

CCCCCCCCCCCCCCC[C@H](O)[C@@H](N)CO
inactive: max response (CRL-7250) -2.05% | max response (HaCat [1]) -24.2% | max response (NIH3T3 [2]) -9.49% | Potency (MCC-13) | Potency (MCC-26) | Potency (MKL-1) | Potency (MKL-2) | Potency (UISO) | Potency (WaGa) | Potency (C33A) | Potency (CAOV3) | Potency (CASKI) | Potency (Es-2) | Potency (HeLa)

CN1CCN(c2cc3c(cc2F)c(=O)c(C(=O)O)cn3-c2ccc(F)cc2)CC1
active: Potency (W2) 12 µM
inactive: max response (CRL-7250) -1.2% | max response (HaCat [1]) 2% | max response (NIH3T3 [2]) -2.14% | Potency (MCC-13) | Potency (MKL-1) | Potency (MKL-2) | Potency (UISO) | Potency (WaGa) | Potency (C33A) | Potency (CAOV3) | Potency (CASKI) | Potency (Es-2) | Potency (HeLa)

CN(CCCN1c2ccccc2CCc2ccccc21)CC(=O)c1ccc(Cl)cc1
inactive: max response (CRL-7250) -9.87% | max response (HaCat [1]) -17.1% | max response (KB-3-1) 3.26% | max response (NIH3T3 [2]) 3.31% | Potency (MCC-13) | Potency (MCC-26) | Potency (MKL-1) | Potency (C33A) | Potency (CAOV3) | Potency (CASKI) | Potency (Es-2) | Potency (HeLa)
active: Potency (W2) 3.38 µM

CN1CCN(C2=Nc3cc(F)ccc3Cc3ccccc32)CC1
active: Potency (W2) 7.57 µM
inactive: max response (CRL-7250) -25% | max response (HaCat [1]) -42.8% | max response (KB-3-1) 0.909% | max response (NIH3T3 [2]) -19.6% | Potency (MCC-13) | Potency (MCC-26) | Potency (MKL-1) | Potency (MKL-2) | Potency (UISO) | Potency (C33A) | Potency (CAOV3) | Potency (CASKI) | Potency (Es-2) | Potency (HeLa)

CCC(C(=O)OCCOCCN(CC)CC)c1ccccc1 (configuration not stated)
inactive: max response (HEK293) -19.3% | outcome (HaCat [1]) | max response (KB-3-1) 16.3% | outcome (NIH3T3 [2]) | outcome (HACAT [3]) | Potency (MCC-13) | Potency (MCC-26) | Potency (MKL-1) | Potency (MKL-2) | outcome (NIH3T3 [4]) | Potency (UISO) | Potency (WaGa) | Potency (C33A) | Potency (CAOV3) | Potency (CASKI) | Potency (Es-2) | Potency (HeLa)
active: Potency (W2) 12 µM

C[N+]1(C)CCC(=C(c2ccccc2)c2ccccc2)CC1
inactive: Potency (W2) | max response (CRL-7250) -1% | outcome (HaCat [1]) | max response (NIH3T3 [2]) -1.38% | outcome (HACAT [3]) | Potency (MCC-13) | Potency (MCC-26) | Potency (MKL-1) | Potency (MKL-2) | Potency (C33A) | Potency (CAOV3) | Potency (CASKI) | Potency (Es-2) | Potency (HeLa)

COc1cc(C(=O)NCc2ccc(OCCN(C)C)cc2)cc(OC)c1OC
inactive: Potency (W2) | max response (CRL-7250) -8.61% | max response (HaCat [1]) 4.17% | max response (NIH3T3 [2]) -0.23% | Potency (MCC-13) | Potency (MCC-26) | Potency (MKL-1) | Potency (MKL-2) | Potency (UISO) | Potency (WaGa) | Potency (C33A) | Potency (CAOV3) | Potency (CASKI) | Potency (Es-2) | Potency (HeLa)

O=C(CCN1CCN2CCCC2C1)N1c2ccccc2Sc2ccc(Cl)cc21 (configuration not stated)
inactive: max response (CRL-7250) -7.08% | outcome (HaCat [1]) | max response (NIH3T3 [2]) 3.25% | outcome (HACAT [3]) inactive [at 17.4 µM] | Potency (MCC-13) | Potency (MCC-26) | Potency (MKL-1) | Potency (UISO) | Potency (WaGa) | Potency (C33A) | Potency (CASKI) | Potency (Es-2) | Potency (HeLa)
active: Potency (W2) 3.01 µM

COc1ccc(S(=O)(=O)N2c3ccc(Cl)cc3[C@@](O)(c3ccccc3Cl)[C@H]2C(=O)N2CCC[C@@H]2C(N)=O)cc1OC
inactive: max response (CRL-7250) -16.1% | max response (HaCat [1]) -3.91% | max response (KB-3-1) -5.62% | max response (NIH3T3 [2]) 1.04% | Potency (MCC-13) | Potency (MCC-26) | Potency (MKL-1) | Potency (MKL-2) | Potency (UISO) | Potency (WaGa) | Potency (C33A) | Potency (CASKI) | Potency (Es-2) | Potency (HeLa)
